This passage reports inhibition results from PubChem BioAssay AID2599 (Sanford-Burnham Center for Chemical Genomics, 2010).

The campaign covered roughly 330,000 compounds. About 5,800 (1.8%) were called active. For the sample, actives were picked, then their nearest neighbours and some compounds at random. Unmarked numbers belong to inactive results.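 Rule for the calls: active = inhibition above about 50% at the single tested dose (limit read from the data); inactive = the rest.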

Broadly, the inhibition is the change of the read-out against control, counted positive when it falls.

Sentrin-specific protease 6 (Homo sapiens), sequence (Q9GZR1 628-1112 limits assumed): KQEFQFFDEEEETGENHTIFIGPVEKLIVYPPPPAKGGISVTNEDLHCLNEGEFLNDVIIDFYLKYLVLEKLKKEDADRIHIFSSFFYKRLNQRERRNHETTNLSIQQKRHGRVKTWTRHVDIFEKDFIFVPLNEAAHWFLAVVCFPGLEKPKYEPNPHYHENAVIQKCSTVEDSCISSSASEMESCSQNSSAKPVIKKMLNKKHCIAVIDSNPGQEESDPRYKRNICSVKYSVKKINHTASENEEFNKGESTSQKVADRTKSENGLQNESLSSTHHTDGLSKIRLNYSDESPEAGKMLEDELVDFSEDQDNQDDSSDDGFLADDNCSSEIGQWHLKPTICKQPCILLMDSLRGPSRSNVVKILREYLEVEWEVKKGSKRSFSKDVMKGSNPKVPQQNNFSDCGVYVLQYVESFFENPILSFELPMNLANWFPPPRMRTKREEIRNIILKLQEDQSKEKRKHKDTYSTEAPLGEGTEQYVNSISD

The assay has as its target Sentrin-specific protease 6 (Homo sapiens) (UniProt Q9GZR1). Description: inhibition of human SENP6 catalytic domain – biochemical, luminescence, uHTS, primary screen (AID 2599).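 Note: plate controls were DMSO wells with enzyme for no effect and DMSO wells lacking enzyme for full effect.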 Particulars: Recombinant SENP6 catalytic domain, aminoluciferin luminescence; at 10 µM; hits give high values.
Take `CCOC(=O)/C(C#N)=C/c1ccc(N2CCN(Cc3ccccc3)CC2)cc1`: the inhibition is -1.35%.

In the case of `CN1CCN(c2ccc(NC(=O)c3ccc4c(c3)OCCO4)cc2Cl)CC1`, the inhibition is 3.53%.

With `CCN1CCN(C(=O)/C=C\C(=O)O)CC1`, the inhibition is -13.9%.

On to `CC(=O)Oc1cccc(C(=O)Nc2ccccc2NC(=O)c2cccc(OC(C)=O)c2)c1`, for which the inhibition is 7.29%.

`COc1ccc(-c2cn3ccc(C)cc3n2)cc1`: the inhibition was -9.63%.

As to `Cc1noc(C)c1COc1ccc2ccc(=O)oc2c1`, the inhibition was -9.61%.

Consider `COc1ccc(-c2nc(-c3ccccc3)no2)c(OC)c1`, for which the inhibition is 97.7% (active).

Turning to `O=C(O)c1ccc2c(c1)C(=O)N(NC(=O)c1ccc(O)cc1)C2=O`, the inhibition is -2.08%.

As to `COc1ccc(Nc2nc(-c3ccccc3)cs2)cc1`, the inhibition was 88.5% (active).

As for `O=C(COc1ccc(Cl)cc1)NCc1nnc(SCC(=O)NCC2CCCO2)o1` (stereo unspecified), the inhibition was -1.58%.

For the molecule `COCCCNC(=O)CN1CCN(Cc2ccccc2Cl)C1=O`, the inhibition was -5.23%.

Take `Fc1ccccc1-c1cc2cc3c(cc2cn1)OCO3`: the inhibition was 75.8% (active).

As to `O=C(Nc1ccc(Cl)cn1)c1ccc2c(c1)OCCO2`, the inhibition is 76.8% (active).

On to `Cc1cccc(NS(=O)(=O)c2ccc(C)c(C(N)=O)c2)c1`, for which the inhibition is -6.03%.

As to `CC(=O)n1c(C=Nc2ccccc2)c(O)c2ccccc21`, the inhibition was -2.55%.

As to `COc1cccc(-n2c(=S)[nH]c3c(oc4ccccc43)c2=O)c1`, the inhibition is -5.17%.

On to `O=C(Oc1ccc(Br)cc1C(=S)N1CCOCC1)c1cccc([N+](=O)[O-])c1`, for which the inhibition is -3.34%.

On to `COc1c(C=O)c(CCN(C)C(=O)c2ccc(F)cc2)cc2c1OCO2`, for which the inhibition is -13.8%.

Turning to `CC1(C)O[C@@H]2[C@H](O1)[C@@H](COS(=O)(=O)O)O[C@H]2n1ccc(=O)[nH]c1=O`, the inhibition is -11.6%.

Regarding `COC(=O)C1=C(C)N(Cc2ccccc2)C(=NCCCOC(C)C)N[C@H]1c1ccccc1`, the inhibition was -15.2%.

Consider `O=C(NCc1ccco1)C(c1ccncc1)N(C(=O)Cn1nnc2ccccc21)c1ccccc1` (stereo unspecified), for which the inhibition is -7.82%.

Regarding `O=Cc1ccc(Oc2cccc(C(F)(F)F)c2)nc1`, the inhibition was 7.02%.

`c1ccc(-c2noc(-c3cccs3)n2)nc1`: the inhibition is 92% (active).

Consider `COc1ccc(OCC(=O)NN2Cc3ccccc3C2=N)cc1`, for which the inhibition was -3.36%.

With `CCN1CCN(c2nc(Nc3cccc(F)c3)nc(N)c2[N+](=O)[O-])CC1`, the inhibition was -5.24%.

On to `O=C(COC(=O)c1ccc(F)cc1)Nc1ccc2c(c1)OCO2`, for which the inhibition is -6.02%.

For `COc1ccc(/C=C2\SC(=S)N(CC(=O)NNC(=O)c3ccncc3)C2=O)cc1`, the inhibition is -3.66%.

For `CCc1nc2sc3c(Cl)ncnc3c2c2c1CCCC2`, the inhibition is -2.17%.

As to `Cc1nonc1C(=O)N/N=C/c1ccc(O)cc1`, the inhibition was 98.9% (active).

For the molecule `CNC(C)C#Cc1ccc2sc3cc(OC)c(OC)cc3c(=O)c2c1` (stereo unspecified), the inhibition was 78.2% (active).

Turning to `O=c1c2c(nc3n1CCCCC3)sc1c(O)cccc12`, the inhibition is 51.8% (active).

Turning to `O=C(NC(Nc1nc2ccc([N+](=O)[O-])cc2s1)(C(F)(F)F)C(F)(F)F)c1ccccc1`, the inhibition was -1.71%.

For `CCNc1nc(SCCOc2ccccc2)nc(N(C)C)n1`, the inhibition was -7.75%.

For the molecule `CNC(=S)Nc1ccc([N+](=O)[O-])cc1`, the inhibition was -24.9%.

In the case of `Cc1c(C(=O)NC(C)C2CC3CCC2C3)cccc1[N+](=O)[O-]` (stereo unspecified), the inhibition was -22.4%.

As to `O=C(/C=C/Sc1ncn[nH]1)c1ccc(Cl)cc1`, the inhibition was -14.2%.

Consider `Fc1ccc2nc(Nc3nc4c(s3)CCCC4)sc2c1`, for which the inhibition was 34.4%.

With `CC(=O)Nc1cccc(-c2nc3ccccc3s2)c1C`, the inhibition was -16.1%.

On to `Clc1ccccc1SCc1nc2ccccc2[nH]1`, for which the inhibition is 39.4%.

As for `COc1cccc(N2CC(NC(=O)c3ccc4ccccc4c3)CC2=O)c1` (stereo unspecified), the inhibition was -9.84%.

For the molecule `N#Cc1ccc(OCc2nnc(-c3ccc([N+](=O)[O-])cc3)o2)cc1`, the inhibition was -4.94%.

In the case of `CC(OC(=O)CNS(=O)(=O)/C=C/c1ccccc1)C(=O)Nc1ccc(S(=O)(=O)N2CCCC2)cc1` (stereo unspecified), the inhibition is 1.69%.

As to `COc1ccc(C2=NOC(COC(=O)c3ccc4ccccc4n3)C2)cc1` (stereo unspecified), the inhibition was -7.77%.

Turning to `CC(C)(C)CC(C)(C)NCC(O)COCCOc1ccc(Br)cc1` (stereo unspecified), the inhibition is 9.07%.

As for `O=C(Nc1ccc2c(c1)OCCO2)c1ccoc1`, the inhibition is -9.58%.

As for `Cc1ccc(-n2nc3ccc(NC(=O)/C=C/c4ccco4)cc3n2)cc1C`, the inhibition was 10.8%.

Consider `Cc1ccc2nc(N3CCN(C(=O)c4ccco4)CC3)sc2c1`, for which the inhibition is -9.94%.

Regarding `CC1CN(C(=S)SCC(=O)c2ccccc2)CC(C)O1` (stereo unspecified), the inhibition is -20.8%.

With `O=C(Nc1ccc(C(=O)O)c(O)c1)c1ccccc1`, the inhibition is 83.4% (active).

As for `COc1ccc(C(CNC(=O)c2cc3c(s2)CCCC3)N2CCOCC2)cc1` (stereo unspecified), the inhibition is 3.85%.

Take `O=C(Nc1nc2ccccc2s1)c1ccc2c(c1)OCO2`: the inhibition was 94.8% (active).

As to `COc1ccc(Cl)cc1NS(=O)(=O)c1cccc(C(=O)NCC2CCCO2)c1` (stereo unspecified), the inhibition is -6.29%.

On to `COc1ccccc1N1CC(O)=C(c2nc3ccccc3s2)C1=N`, for which the inhibition was -18.4%.

For `O=C(NC1CCCCC1)c1cc(C2CC2)on1`, the inhibition is -14.8%.

For `COc1ccc(NS(=O)(=O)c2cc(C(=O)Nc3ccccc3C(=O)O)ccc2C)cc1`, the inhibition was -2.27%.

With `O=S(=O)(Nc1ccc(O)c2ccccc12)c1ccc(OC(F)(F)F)cc1`, the inhibition is 74.9% (active).

As to `CN(C)C(=O)c1ccc(NC(=O)COC(=O)c2cc3c(s2)CCCCC3)cc1`, the inhibition is -9.42%.

With `Cc1ccc(C(=O)N/N=C\c2cc(Br)c(Br)o2)cn1`, the inhibition was 66% (active).

`C/C(=N\NC(=S)Nc1ccc(C)cc1)c1cc2ccccc2o1`: the inhibition is -7.73%.

For the molecule `O=C(O)CS/C(=C\c1ccc(F)cc1)c1nc2ccccc2s1`, the inhibition was -11.1%.

`Nc1ccc(S(=O)(=O)Nc2nccc(/C=C/c3ccc(Br)s3)n2)cc1`: the inhibition was 4.55%.

`Cc1ccc(C(=O)N/C(=C/c2cccnc2)C(=O)O)cc1`: the inhibition is -4.97%.

`COc1ccc(C(=O)NC(=S)Nc2ccc(Cl)cn2)cc1OC`: the inhibition is -0.015%.

Take `Cc1cc(C)c(S(=O)(=O)c2ccc(F)cc2C)c(=O)[nH]1`: the inhibition was -7.65%.

Turning to `COC(=O)c1sccc1NC(=O)CC1C(=O)NCCN1C(=O)Nc1ccc(F)cc1F` (stereo unspecified), the inhibition was -25.4%.

Turning to `COc1ccccc1CCC(=O)OCC(=O)N1CCN(S(=O)(=O)c2ccc(C)cc2C)CC1`, the inhibition is -9.38%.

In the case of `Cc1nnc(CN(C)Cc2cn[nH]c2-c2ccc(-c3ccccc3)cc2)o1`, the inhibition is -1.7%.

With `N=c1c2c3c(sc2nc2n1CCCCC2)CCCC3`, the inhibition is 64.2% (active).

Take `CCOC(=O)[C@H]1CCC[C@@H](NS(=O)(=O)c2ccc(NC(C)=O)cc2)C1`: the inhibition is 4.75%.

As for `CCCCCc1ccc(-c2ccc(C(=O)O)cc2)nc1`, the inhibition is 95.9% (active).

For `CCOC(=O)C1CCN(C(=O)CN2C(=O)c3cccnc3Oc3ccc(C)cc32)CC1`, the inhibition is -14.4%.

For `Cc1ccc2c(c1)N(C(=O)CCC(=O)N1CCc3ccccc3C1)CCO2`, the inhibition is 10.2%.

Turning to `O=C(O)/C=C/c1ccc(S(=O)(=O)N2CCCCCC2)cc1`, the inhibition was 16.2%.

With `CC(=O)Nc1ccc(OCCC[n+]2cccc(C(=O)[O-])c2)cc1`, the inhibition is -17.4%.

With `O=C(N/N=C/c1cccnc1)c1cc2ccccc2cc1O`, the inhibition was 54.6% (active).

As for `CCn1c(=O)n(CC)c2cc(N3CCCC3)c(NC(=O)c3ccccc3Br)cc21`, the inhibition is 7.04%.

For `O=C1c2ccccc2C(=O)N1CCC#Cc1ccc2cc(C3(O)CCCCC3)oc(=O)c2c1`, the inhibition is -5.78%.

As to `O=C(Nc1ccccc1)Nc1ccccc1C(=O)NCc1ccco1`, the inhibition was 75.2% (active).

With `Nc1nc(NCC(=O)O)nc(N2CCCCCC2)c1[N+](=O)[O-]`, the inhibition was 11.1%.

On to `C#CCOc1ccccc1/C=C1/C(=O)ON=C1C`, for which the inhibition is 9.07%.

As for `CCOC(=O)c1cc2cc3ccccc3cc2oc1=O`, the inhibition is 13.2%.

For the molecule `O=C(Nc1nnc(S(=O)(=O)N2CCOCC2)s1)c1cccc(Br)c1`, the inhibition was 21.8%.

As to `Cn1c2ccccc2c2cc(/C=C(\NC(=O)c3ccccc3)C(=O)NCC(=O)O)ccc21`, the inhibition is -6.28%.

For `Oc1c(C=Nc2cccc3nsnc23)ccc2ccccc12`, the inhibition was 94.6% (active).

Turning to `CCCCOc1ccc(-c2ncc(C(=O)OCC)c(N)n2)cc1`, the inhibition was -8.7%.

Consider `CC(C)c1ccccc1OCC(O)CN(CC(O)COc1cccc2ccccc12)C(C)C` (stereo unspecified), for which the inhibition was -38.4%.

Turning to `O=[N+]([O-])c1ccc2c(c1)Nc1nc3ccccc3nc1N2`, the inhibition is -19%.

As for `O=C(O)c1ccc(N=NN2CCOCC2)cc1`, the inhibition is 17.8%.

In the case of `COc1ccccc1N=Cc1c(O)c2ccccc2oc1=O`, the inhibition was 81% (active).

In the case of `Cc1cc(C)c(C#N)c(SCC(=O)N(CC(C)C)C2CCS(=O)(=O)C2)n1` (stereo unspecified), the inhibition is -11.7%.

As for `CCCn1nnnc1NCc1ccc(OC)cc1`, the inhibition is -1.58%.

With `CCn1c(SCC(=O)Nc2ccc(Br)cc2)nc2sc3c(c2c1=O)CCN(C)C3`, the inhibition was 12.7%.

Take `COc1ccc(CCNC(=O)C(=O)NCC2OCCN2S(=O)(=O)c2cccs2)cc1OC` (stereo unspecified): the inhibition was -6.36%.

For `Cc1nnc(NC(=O)/C=C/c2ccco2)s1`, the inhibition is -18.6%.

With `N#Cc1ccc(C2N=C(c3ccccc3)NO2)cc1` (stereo unspecified), the inhibition was 53% (active).

`CCOc1cc(/C=N/NC(=O)c2cc(-c3ccccc3)nc3ccccc23)ccc1O`: the inhibition was 19.5%.

Take `COc1ccc(-c2[nH]nc(-c3ccccc3)c2-c2nc3ccccc3[nH]2)cc1`: the inhibition was -1.01%.

For `COc1cc(NC(=S)N2CCCC(C)C2)c(OC)cc1Cl` (stereo unspecified), the inhibition was 1.77%.

For `O=C(Nc1nnc(Cc2ccccc2)s1)c1cnccn1`, the inhibition is -4.43%.

As for `Cc1ccc(NC(=O)C(=O)NCC2CCN(C(=O)c3cccc([N+](=O)[O-])c3)CC2)cc1`, the inhibition is 0.692%.

Consider `Cc1cc(C(=O)N/N=C\C(Br)=C\c2ccccc2)c(C)o1`, for which the inhibition is 54.2% (active).
